# High-throughput results from PubChem BioAssay.
# HT1080NT lethal = kills 2HG-producing HT-1080-NT fibrosarcoma cells | 360,000 compounds, 1.6% hits | Potency, µM (highest dose often 46.1 µM), inactives show at the top dose activity, negative = less viability, hits mostly cytotoxic | HT-1080-NT fibrosarcoma viability, CellTiter-Glo ATP luminescence, 48 h;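 note: NT is the 2HG producing partner of a matched IDH1 knockdown line; potency is the fitted concentration of half-maximal effect; 0% = DMSO-treated cells and -100% = media-only wells without cells; nearly all actives have a fitted effect of over 55% in size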
#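 HT-1080-NT fibrosarcoma cells (2HG-overproducing), 750 cells/well in RPMI with 5% FBS, dosed after 2 h and incubated 48 h at 37C. CellTiter-Glo luminescence normalized to DMSO and no-cell wells; concentration-response curves fitted and classed.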
# HT1080 IDH1KD tx = kills HT-1080 cells with IDH1 knockdown | HT-1080 IDH1 knockdown viability, ATP luminescence, 48 h | Potency, µM (titrated, usually from 46.1 µM), inactives show top-dose activity, negative = toxicity, usual class: cytotoxic | 360,000 compounds, 2% hits | AID 686971;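 note: potency is the fitted concentration of half-maximal effect; 0% = DMSO wells and -100% = cell-free medium wells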
#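 In this qHTS, HT-1080 cells depleted of IDH1 are exposed for 48 h at 37 °C to compound titrations. Toxicity is scored from CellTiter-Glo luminescence, with DMSO as full viability and medium alone as none.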
# DT40 TDP1 no CPT = qHTS for Inhibitors of human tyrosyl-DNA phosphodiesterase 1 (TDP1): qHTS in cells in absence of CPT; DT40 Tdp1-/- hTDP1 cells, no CPT, ATP luminescence, 48 h; AID 686978, 2013; Potency, µM (highest dose often 46.2 µM), for the others: at the highest dose activity change, negative = growth inhibition, hits mostly inhibitors; 420,000 compounds, 15% hits; note: potency is the fitted concentration of half-maximal effect; nearly all actives have a fitted effect of over 55% in size
#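 Chicken DT40 Tdp1-/- cells complemented with human TDP1, screened without camptothecin (DMSO vehicle only), 400 cells/well. Compounds pin-transferred, cells incubated at 37 °C for at least 48 hr. Growth read as ATP-dependent luminescence (CellTiter-Glo, 30 min at RT).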
# IL-1B inflam inh = inhibitors of inflammasome signaling (IL-1 beta secretion) | THP-1 LPS/ATP IL-1B secretion, AlphaLISA, 16 h; hits give low values | activity change, % at 57.5 µM | 360,000 compounds, 4.7% hits | AID 743279; in the data active = activity change below about -50%; inconclusive = mostly about -30% to -49%
#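 Secreted IL-1B measured by AlphaLISA bead assay after 16 h compound exposure of THP-1 cells; compounds (final up to 57.5 uM) added 1 h before LPS (250 ng/mL) and ATP (1.25 mM) stimulation; lower signal means less secretion.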
# DT40 TDP1 CPT = growth inhibition of DT40 Tdp1-/-;hTDP1 cells with camptothecin (screen for TDP1 inhibitors); chicken DT40 Tdp1-/-;hTDP1 cells + 20 nM CPT, ATP luminescence, 48 h; Potency, µM (series often up to 46.2 µM), without a hit: at the top dose activity change, negative = growth inhibition, actives largely listed as inhibitors; 420,000 compounds, 12% hits; note: potency is the fitted concentration of half-maximal effect; nearly all actives have a fitted effect of over 55% in size
#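 Chicken DT40 Tdp1-/- cells complemented with human TDP1, 400 cells/well, exposed to compounds plus 20 nM camptothecin for at least 48 h at 37 C; viability read as ATP content by CellTiter-Glo luminescence.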
# Active calls of the source: *; ? = inconclusive; . = not tested or not shown; [ ] = remark or other dose. A selection: hits, their analogues and other compounds. The true share with any hit is near 19%. Unless noted, calls come from the whole dose curve; as a rule, active = well fitted curve in the direction sought with a large enough effect; inconclusive = small, poorly fitted or top-dose-only effect, or another doubt; inactive = no such curve, though single readings can be large; an effect the other way counts as inactive or inconclusive. Unless noted, % is set by controls: 0 for no effect and ±100 for the full control effect.
SMILES,HT1080NT lethal,HT1080 IDH1KD tx,DT40 TDP1 no CPT,IL-1B inflam inh,DT40 TDP1 CPT
NC(=O)c1ccccc1N,-4%,-11%,1%,10,-9%
O=S(=O)(CCc1ccccc1)CS(=O)(=O)CCc1ccccc1,-3%,2%,3%,-3,-10%
Cc1cc(OCC(=O)N2CCN(c3ccccc3)CC2)c2c(C)c(C)c(=O)oc2c1,14%,-3%,23%,3,-9%
CCCCC[C@@H](C)N1C[C@@H](COCc2ccccc2)Oc2cc(N3CCC[C@H]3C(N)=O)ccc2S1(=O)=O,?,?,16µM*,-30,?
CC1=C(C(=O)OC2CCCC2)C(c2c(F)cccc2Cl)CC(=O)N1 (stereo not given),.,.,15µM*,.,?
CCCCNc1c(-c2ccc(OC)c(SC3CCCCC3)c2)nc2cc(C)ccn12,18µM*,?,15µM*,-86*,21µM*
N#Cc1ccccc1Sc1ccccc1N,10%,-24%,-1%,-9,-1%
ClCc1csc(-c2ccccc2Cl)n1,-9%,-5%,18µM*,-3,12µM*
c1ccc(C2[C@H]3CN(Cc4cccnc4)[C@H](c4ccccc4)C34CC2(c2cccnc2)C4)cc1 (stereo not given in full),?,?,?,-5,?
CCN1CCN(C(=O)c2ccc(CSc3ccc(C)cc3)cc2)CC1,?,-28%,13µM*,-54*,?
N#Cc1ccccc1NC(=O)C(=O)NCCc1csc2nc(-c3cccc(F)c3)nn12,.,.,-28%,.,-20%
Fc1ccccc1NC(=S)Nc1ccc(Br)cc1,-4%,1%,23µM*,-58*,15µM*
CC(C)(C)C(=O)Nc1ccccc1C(=O)NCc1cccnc1,2%,-4%,-14%,22,0%
COc1ccc(OC(=O)c2cnn(-c3ccccc3)c2C)cc1,-3%,-2%,-24%,-4,-29%
CC(=O)OC(c1nc2ccccc2c(=O)n1C1CC2(OC1=O)c1ccccc1N1C(=O)C(C)(C)N(O)C12)C(C)C (stereo not given),-4%,0%,21µM*,4,16µM*
CCOc1ccc2oc(C(=O)O)c(C)c2c1,13%,0%,-5%,-10,10%
CCN(CC)c1ccc(NC(=O)c2c(OC)cccc2OC)c(C)c1,21%,9%,-10%,-28,-12%
CCOC(=O)Cn1c(COc2ccccc2OC)[n+](C)c2ccccc21,-6%,11%,-5%,23,?
CCc1cc(-c2nnn(CCC3COCCO3)c2C(C)(C)O)ccc1-c1cn(CCc2c[nH]c3ccccc23)nn1 (stereo not given),-20%,?,12µM*,142,21µM*
O=C(CSc1nc2ccccc2c(=O)n1-c1ccc(F)cc1)Nc1cc(S(=O)(=O)N2CCOCC2)ccc1Cl,10%,10%,?,-12,?
CC(C)N=C1NN=C(c2ccc(F)cc2)CS1,-8%,-9%,23µM*,-1,18µM*
CCOc1ccc(CCN2C(=S)N([C@@H](CC(C)C)CN3CCC[C@@H]3CN3C(=S)NC[C@@H]3Cc3ccccc3)C[C@@H]2Cc2ccc(O)cc2)cc1,?,?,13µM*,-65*,15µM*
O=C(NCCn1cc(SCc2ccccc2Cl)c2ccccc21)c1cccs1,.,.,?,.,23µM*
CCc1ccc2[nH]c(=O)c(CN(Cc3cccs3)Cc3nnnn3Cc3ccccc3)cc2c1,.,.,13µM*,.,?
CC(C)CCNC(=O)C1CCN(C(=O)c2cc3sccc3n2Cc2ccc(Cl)cc2)CC1,.,.,9.2µM*,.,18µM*
SMILES,HT1080NT lethal,HT1080 IDH1KD tx,DT40 TDP1 no CPT,IL-1B inflam inh,DT40 TDP1 CPT
N#Cc1ccc(C23CC4(C2)[C@H](CN(P(=O)(c2ccccc2)c2ccccc2)[C@@H]4c2ccccc2)C3c2ccc(Cl)nc2)cc1 (stereo not given in full),?,-21%,?,?,23µM*
O=C(CSc1nc2ccccc2c(=O)n1-c1ccc(F)cc1)Nc1ccc(N2CCOCC2)cc1,-1%,0%,-26%,102,?
COc1ccc(Cc2nc3ccc(C(=O)N4CCCCC4CO)cc3o2)cc1OC (stereo not given),3%,-12%,21µM*,9,?
CC(C)(C)c1cc(C(=O)N/N=C/c2ccccc2O)n(-c2ccccc2)n1,?,?,6.5µM*,62,6.5µM*
Cc1ccc(S(=O)(=O)N2CCCCC2)cc1C(=O)OCC(=O)N1c2ccccc2NC(=O)C1(C)C,14%,12%,?,-7,?
O=c1nc2sc3ccccc3n2c(=O)n1-c1ccc(Cl)cc1,22%,14%,21µM*,-16,?
CN(C)c1ncnc2c1C(c1ccccc1)C(C)(C)O2 (stereo not given),9%,9%,-27%,27,-23%
O=c1c2ccccc2nc2sc(Nc3cccc(C(F)(F)F)c3)nn12,.,.,-5%,.,0%
c1cn(-c2ncnc3ccc(-c4ccoc4)cc23)cn1,.,.,23µM*,.,18µM*
COc1ccc(C(=O)Nc2nc(-c3ccc([N+](=O)[O-])cc3)c(-c3ccccc3)s2)cc1,4%,-1%,7.3µM*,?,8.2µM*
COc1ccc(C(=O)NNC2=NCCCCC2)cc1,5%,14%,4%,?,2%
CC(=O)OC1CC(C)(C)N(OC(=O)c2ccccc2)C(C)(C)C1,0%,0%,21µM*,-26,?
CC(=O)c1ccc(S(=O)(=O)N2CCn3cccc3C2c2ccc(C)cc2)cc1 (stereo not given),.,.,?,.,21µM*
COc1ccc(NC(=O)Nc2nc(C(N)Cc3ccc(C(F)(F)F)cc3)cs2)cc1 (stereo not given),?,?,16µM*,?,?
COc1ccc(/C=C2\Sc3ccc(C(=O)NCc4cccnc4)cc3N(C)C2=O)cc1OC,23µM*,23µM*,16µM*,-80*,21µM*
Cc1nc(C)c(C(=O)N(c2ccc(F)cc2)C(C(=O)NCC2CCCO2)c2ccccc2)s1 (stereo not given),15%,4%,?,0,3%
COc1cccc(-c2cnc(-c3ccncc3)nc2C2CCN(C(=O)Cc3csc(C)n3)CC2)c1,.,.,?,.,-2%[9.04 µM]
c1ccc(C2[C@H]3CN(Cc4cccnc4)[C@H](c4ccccc4)C34CC2(c2ccccc2)C4)cc1 (stereo not given in full),?,?,15µM*,25,?
COc1cc(NS(=O)(=O)c2cc3c(cc2C)N(C)CCO3)cc(OC)c1OC,.,.,15µM*,.,21µM*
